The results in this text go back to ChEMBL document CHEMBL3988442, “University of Dundee, Small-Polar-MMV Screening Library” (2021).

For experiment [1], the target named is T1, Aspartate--tRNA(Asp/Asn) ligase (Mycobacterium tuberculosis (strain ATCC 25618 / H37Rv)) (UniProt P9WFW3). Note: in the data most compounds retested in dose-response had high values.
T1 sequence (whole entry): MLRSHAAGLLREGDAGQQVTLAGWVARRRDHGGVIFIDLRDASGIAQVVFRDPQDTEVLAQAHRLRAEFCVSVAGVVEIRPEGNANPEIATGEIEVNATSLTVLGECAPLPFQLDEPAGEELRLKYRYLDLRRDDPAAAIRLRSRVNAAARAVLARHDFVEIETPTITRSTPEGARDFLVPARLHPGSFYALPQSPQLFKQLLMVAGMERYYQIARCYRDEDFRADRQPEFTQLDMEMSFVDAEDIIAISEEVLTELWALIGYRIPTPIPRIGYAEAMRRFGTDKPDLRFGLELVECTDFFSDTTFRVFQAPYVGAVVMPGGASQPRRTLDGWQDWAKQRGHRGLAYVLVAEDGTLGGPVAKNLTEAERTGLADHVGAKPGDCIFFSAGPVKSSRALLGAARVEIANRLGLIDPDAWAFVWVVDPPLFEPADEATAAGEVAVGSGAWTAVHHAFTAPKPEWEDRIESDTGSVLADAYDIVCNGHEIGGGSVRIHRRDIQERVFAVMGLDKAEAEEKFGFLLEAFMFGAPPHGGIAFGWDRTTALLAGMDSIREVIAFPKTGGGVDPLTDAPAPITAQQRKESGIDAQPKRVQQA
Description: Assay for Asp RNA synthetase-1 from Mycobacterium tuberculosis. The class given is functional. The arrangement: scale not given: direction of the effect not stated beside the values. To be noted: 30 µM.

Experiment [2] addresses Shiga toxin 2 (Escherichia coli O157:H7) (UniProt P09385+P09386). Description: E. coli 0.157:H7 Shiga Toxin SOP - stx2 screening assay. The class given is functional. Further details: scale not given: direction of the effect not stated beside the values. The conditions noted are these: 30 µM.

In the case of `CCOC1COC2(CCN(Cc3cccc(F)c3)CC2)C1` (configuration not stated), the Percent Effect is -3.19% in experiment [1] and -3.58% in experiment [2].

Regarding `CC(C)c1csc(C2CCCN(C(=O)Cn3ccccc3=O)C2)n1` (configuration not stated), the values for the Percent Effect in experiment [1] and in experiment [2] were -3.63% and -29.5%, respectively.

Consider `COc1ccnc(N2CCN(C(=O)c3csc(C(C)C)n3)CC2)n1`, for which the Percent Effect in experiment [1] was -5.15%; in experiment [2] it was -4.83%.

As to `COc1ccc(C(=O)NCCCn2ccnc2)c(OC)n1`, the Percent Effect in experiment [1] is -1.77%; in experiment [2] it was -22.8%.

As to `OC(CN1CCN(Cc2ccc(F)cc2)CC1)C1CC1` (configuration not stated), the figures for the Percent Effect in experiment [1] and in experiment [2] were -7.53% and -3.92%, respectively.

With `CC(=O)N1CCC(C(=O)N(C)[C@@H]2CCC[C@@H](N3CCCC3)[C@@H]2O)CC1`, the Percent Effect in experiment [1] was 1.35%; in experiment [2], -6.16%.

On to `Cc1ccc(C)c(OCCN2CCC(N3CCNC3=O)CC2)c1`, for which the results for the Percent Effect in experiment [1] and in experiment [2] were 0.583% and -1.43%, respectively.

For `O=C(CCc1cccs1)N1CCC(N2CCNC2=O)CC1`, the Percent Effect in experiment [1] is -2.08%; in experiment [2], -4.13%.

On to `Cc1csc(CCCNC(=O)[C@H]2CNC[C@@H](C(=O)N3CCCC3)C2)n1`, for which the Percent Effect in experiment [1] was -3.08%; in experiment [2], -2.63%.

As to `Cc1cnn(C2CCCN(C(=O)c3ccnc(N(C)C)c3)C2)c1` (configuration not stated), the Percent Effect in experiment [1] is -5.57%; in experiment [2], -16.8%.

As to `O=C(NCC1CCCO1)c1c(-n2cnnn2)sc2c1CCC2` (configuration not stated), the Percent Effect was found to be 1.11% in experiment [1] and 2.95% in experiment [2].

With `CN(C)c1nc2c(c(=O)[nH]1)CCN(C(=O)c1cccc3nccnc13)C2`, the Percent Effect in experiment [1] is 4.01%; in experiment [2], -35%.

Take `Cc1cc2nc(SCC(=O)N3CCCC3)n(C(C)C)c(=O)c2[nH]1`: the Percent Effect in experiment [1] was 0.509%; in experiment [2], -18%.

For the compound `Cc1noc(C2CCN(C(=O)CN(C)c3ccc(Cl)cn3)CC2)n1`, the Percent Effect is -1.59% in experiment [1] and -21.6% in experiment [2].

`COCCC(=O)N1CCCC2(CCC(=O)N2CCOC)CC1` (configuration not stated): the values for the Percent Effect in experiment [1] and in experiment [2] were 0.751% and -11.1%, respectively.

As for `Cc1cc(F)ccc1CNCCn1cccn1`, the figures for the Percent Effect in experiment [1] and in experiment [2] were -3.06% and 13%, respectively.

With `CSCCC(=O)N1CCC(Oc2cc(C)ccc2F)(C(=O)O)CC1`, the Percent Effect was -1.34% in experiment [1] and -3.19% in experiment [2].

On to `O=S(=O)(Cc1ccccc1)NCc1ccco1`, for which the figures for the Percent Effect in experiment [1] and in experiment [2] were -3.04% and 4.92%, respectively.

With `COc1ncccc1C(=O)N1CC[C@H]2C[C@@H](C)O[C@@H]2C1`, the values for the Percent Effect in experiment [1] and in experiment [2] were -1.34% and -45%, respectively.

Turning to `CC(Cn1cccn1)NC(=O)N(C)Cc1ccc(Cl)s1` (configuration not stated), the Percent Effect in experiment [1] was -7.31%; in experiment [2], -6.54%.

In the case of `CN(C(=O)c1cccc(C(=O)NCC(F)(F)F)c1)c1ccccc1`, the values for the Percent Effect in experiment [1] and in experiment [2] were -2.65% and -62.9%, respectively.

Turning to `Cc1cnc2n(c1=O)CC(C(=O)NC1CC1)CS2` (configuration not stated), the Percent Effect is -3.65% in experiment [1] and 0.421% in experiment [2].

Regarding `CC(NC(=O)c1cccs1)C(=O)NCc1ccccc1CN1CCCC1` (configuration not stated), the Percent Effect is -4.19% in experiment [1] and -31.6% in experiment [2].

For `CN(C(=O)NCCCN1CCCC1)C1CCN(c2ccccc2)C1=O` (configuration not stated), the Percent Effect was -0.189% in experiment [1] and 24.2% in experiment [2].

Turning to `Cn1ccc(C(=O)N2CCCC(n3cncn3)C2)cc1=O` (configuration not stated), the Percent Effect in experiment [1] is -4.15%; in experiment [2], -5.76%.

Regarding `Cc1cccc(CNC(CN2CCN(C)CC2)c2ccccc2)c1` (configuration not stated), the Percent Effect was 3.03% in experiment [1] and -5.1% in experiment [2].

On to `COc1cccc(CCC2CCCN(C(=O)c3n[nH]c4c3CCC4)C2)c1` (configuration not stated), for which the Percent Effect was 2.06% in experiment [1] and -1.83% in experiment [2].

`Cc1c(C(=O)NC(C)C(C)C)nnn1-c1cccc2c1CCN(C)C2` (configuration not stated): the Percent Effect in experiment [1] turned out to be 2.19%; in experiment [2], 3.53%.

In the case of `Cn1nccc1C1CCN(Cc2csc(-c3ncccn3)n2)CC1`, the Percent Effect was 5.92% in experiment [1] and -10.6% in experiment [2].

With `COCC(c1cccc(C(F)(F)F)c1)N(C)C(=O)c1cc(C)n[nH]1` (configuration not stated), the values for the Percent Effect in experiment [1] and in experiment [2] were 1.86% and 24.9%, respectively.

As to `O=C(c1ccc(OCC2CC2)nc1)N1CCCC(n2ccnc2)C1` (configuration not stated), the Percent Effect in experiment [1] is -9.61%; in experiment [2] it was -43.4%.

Take `Cn1ccc(CN2CCC(Oc3ccccc3)CC2)cc1=O`: the Percent Effect was -1.21% in experiment [1] and -5.66% in experiment [2].

On to `O=C1COC2(COCCN(Cc3cccnc3)C2)CN1c1ccoc1` (configuration not stated), for which the Percent Effect in experiment [1] is 9.69%; in experiment [2] it was -7.3%.

For `CS(=O)(=O)CC(=O)N1C[C@@H]2COC[C@]2(c2nnc(C3CC3)o2)C1`, the values for the Percent Effect in experiment [1] and in experiment [2] were -1.72% and -40.1%, respectively.

`Cn1cccc1C(CNC(=O)c1ccc(F)cc1F)N1CCCCCC1` (configuration not stated): the Percent Effect in experiment [1] is 1.24%; in experiment [2], -33.8%.

In the case of `c1cnc(-c2nc(CN3CCCC(Cn4cncn4)C3)cs2)nc1` (configuration not stated), the Percent Effect was -1.55% in experiment [1] and 20.5% in experiment [2].

With `COCc1noc(-c2ccc(N(C)Cc3cc(C)no3)nc2)n1`, the Percent Effect in experiment [1] is 0.703%; in experiment [2], -7.35%.

On to `c1cncc(C2COC3(CCN(CC4CC4)CC3)C2)c1` (configuration not stated), for which the Percent Effect was -0.915% in experiment [1] and -13.1% in experiment [2].

With `CCc1noc(C(C)N2CCOCC2)n1` (configuration not stated), the results for the Percent Effect in experiment [1] and in experiment [2] were -10.8% and 6.48%, respectively.

For the compound `CCn1nc(C(=O)N2CCCC(n3cncn3)C2)ccc1=O` (configuration not stated), the Percent Effect in experiment [1] was -5.19%; in experiment [2], 18.8%.

With `Cc1ccc2cc(CNCCCN3CCOCC3)c(=O)[nH]c2c1`, the Percent Effect in experiment [1] is -2.01%; in experiment [2], -12.7%.

Regarding `CC(C)C(C)NC(=O)Nc1ccc(CS(C)(=O)=O)cc1` (configuration not stated), the figures for the Percent Effect in experiment [1] and in experiment [2] were 3.12% and -11.6%, respectively.

Consider `Cc1ccc(CNC(c2ccccc2)c2nccn2C)cc1C` (configuration not stated), for which the Percent Effect in experiment [1] amounted to 1.11%; in experiment [2], 14.8%.

Turning to `CN(c1ccncn1)C1CC2(CCN(C(=O)c3cccs3)C2)C1` (configuration not stated), the Percent Effect in experiment [1] is -6.21%; in experiment [2], -35.5%.

With `CCn1cc(CN(C)S(=O)(=O)c2ccc(NC(C)=O)cc2)cn1`, the Percent Effect was 2.64% in experiment [1] and -65.2% in experiment [2].

On to `CCN(C)c1ncnc2c1CCN(C(=O)c1ccno1)CC2`, for which the Percent Effect was 7.02% in experiment [1] and -5.46% in experiment [2].

For the compound `O=C(NCCn1ccc(-c2ccncc2)n1)c1ccncc1`, the Percent Effect in experiment [1] is 1.52%; in experiment [2], -65.9%.

Consider `CC(C)C(=O)NCC(=O)N(C)C1CCCN(C2Cc3ccccc3C2)C1` (configuration not stated), for which the Percent Effect in experiment [1] was 1.1%; in experiment [2], 0.34%.

On to `Cc1ccc([C@@H]2CN(C(=O)c3csc(C)n3)C[C@H]2NC(=O)C2CC2)cc1`, for which the figures for the Percent Effect in experiment [1] and in experiment [2] were -3.36% and 15.2%, respectively.

In the case of `Cn1cc(N2CC3(CCN(Cc4cccs4)CC3)OCC2=O)cn1`, the figures for the Percent Effect in experiment [1] and in experiment [2] were -0.729% and -20.1%, respectively.

For `CCc1ccccc1C(=O)N1CCN(S(C)(=O)=O)[C@@H](C)C1`, the Percent Effect in experiment [1] was 0.259%; in experiment [2], -3%.
